Screening data: PubChem, National Center for Advancing Translational Sciences (NCATS)
HPGD block – blocks human HPGD enzyme activity; P15428; Potency, µM, without a hit: at the top dose activity change, negative = inhibition, actives largely listed as inhibitors; AID 894; 150,000 compounds, 4.3% hits; purified HPGD, NADH fluorescence kinetic, PGE2 substrate; active means well fitted inhibition curve with a large enough effect, not every such curve was filed as active; inconclusive means small, poorly fitted or top-dose-only effect, or another doubt; inactive means no such curve, though single readings can be large or run the other way; further: potency means the concentration at half of the fitted maximal effect
Target sequence (P15428 whole entry, looked up): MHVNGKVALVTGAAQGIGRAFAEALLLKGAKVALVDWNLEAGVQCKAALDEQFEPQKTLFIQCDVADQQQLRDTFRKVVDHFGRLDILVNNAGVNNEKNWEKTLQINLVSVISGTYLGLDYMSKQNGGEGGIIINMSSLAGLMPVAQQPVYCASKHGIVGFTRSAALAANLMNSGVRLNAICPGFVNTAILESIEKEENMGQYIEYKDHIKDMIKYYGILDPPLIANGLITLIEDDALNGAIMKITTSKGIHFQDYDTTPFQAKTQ
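20 nM HPGD preincubated 15 min at room temperature with compound in 50 mM Tris-HCl pH 8, 0.01% Tween 20. Started with 1 mM NAD+ and 30 uM prostaglandin E2; NADH fluorescence (360/450 nm) read 5 times over 30-s intervals, last minus first.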
ALDH1A1 inh – inhibitors of human aldehyde dehydrogenase 1A1 | P00352 | Purified ALDH1A1, NADH fluorescence, propionaldehyde substrate | Potency, µM (top dose mostly 75.3 µM), for inactives: at the highest dose activity, negative = inhibition, hits mostly inhibitors | 220,000 compounds, 7.3% hits | AID 1030; active means well fitted inhibition curve with a large enough effect, not every such curve was filed as active; inconclusive means small, poorly fitted or top-dose-only effect, or another doubt; inactive means no such curve, though single readings can be large or run the other way;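 further: potency means the concentration at half of the fitted maximal effect; plate controls were no enzyme wells and a reference inhibitor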
IMPase cell inh – membrane-permeable compound that blocks inositol monophosphatase; 120,000 tested, under 10 active; CHO-M1 cells, IP1 accumulation, HTRF TR-FRET ratio; AID 901; inhibition (IP1 accumulation), % at 46.1 µM; active means well fitted curve in the direction sought with a large enough effect in the signal ratio, not every such curve was filed as active; inconclusive means small, poorly fitted or top-dose-only effect, or a change in a side signal; inactive means no such curve, though single readings can be large or run the other way; the % refers to the signal ratio;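 further: cells stimulated with carbachol in lithium chloride buffer; plate controls were DMSO basal wells for no effect and reference inhibitor wells for full effect; higher means more IMPase inhibition seen as more IP1 and lower FRET ratio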
Target sequence (P97697 whole entry, looked up): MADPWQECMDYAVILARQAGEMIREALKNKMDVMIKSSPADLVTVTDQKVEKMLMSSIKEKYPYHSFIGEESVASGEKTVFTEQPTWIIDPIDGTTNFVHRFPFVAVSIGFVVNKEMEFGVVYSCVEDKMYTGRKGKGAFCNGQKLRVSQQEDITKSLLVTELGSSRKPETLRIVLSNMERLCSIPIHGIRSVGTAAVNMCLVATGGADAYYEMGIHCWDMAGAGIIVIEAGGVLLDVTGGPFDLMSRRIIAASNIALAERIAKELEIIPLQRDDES
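In this qHTS, compounds (final up to 46 uM) act on CHO-M1 cells that are then activated through the M1 receptor with carbachol, in pH 7.4 buffer containing 50 mM LiCl, for 30 min. IP1 accumulation is quantified by the IP-One immunoassay.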
ALOX12 inhib – blocks human 12-lipoxygenase activity; P18054; purified 12-hLO, xylenol orange hydroperoxide absorbance; Potency, µM (titrated, usually from 57.1 µM), for inactives: top-dose activity change, negative = inhibition, most hits filed as inhibitors; 150,000 compounds, 0.12% hits; further: potency means the concentration at half of the fitted maximal effect; nearly all actives have a fitted effect of over 55% in size
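Lipoxygenase turnover measured by absorbance at 573 and 405 nm after Fe-XO development. Human 12hLO 150 nM, arachidonate 40 uM, pH 7.0 Hepes buffer with detergent; 15 min compound preincubation, 30 min reaction.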
IMPase Li cell – membrane-permeable IMPase blocker, potentiated with lithium; Potency, µM (series often up to 59.4 µM), without a hit: at the highest dose activity, negative = IMPase inhibition, most hits filed as inhibitors; 210,000 compounds, 0.35% hits; CHO-M1 cells, IP1 TR-FRET (IP-One), carbachol + lithium;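 further: IP1 builds up when IMPase is blocked and the TR-FRET signal falls; potency means the concentration at half of the fitted maximal effect; plate controls were basal vehicle for no effect and high inhibitor control for full effect; nearly all actives have a fitted effect of over 50% in size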
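Concentration–response in CHO-M1 cells, lithium-potentiated; 30 min at 37C. IP1 detected by competitive TR-FRET after 10 min lysis at RT. Hill-fitted AC50.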
PNC inhibitor – perinucleolar compartment assembly inhibition; PC3M PTB-GFP, PNC prevalence imaging, 16 h; active compounds read low; activity change (PNC), negative = inhibition, % at 10 µM; 140,000 compounds, 3.1% hits; AID 2417;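 active means readout at or below -70, meaning at least 70% loss of cells showing the perinucleolar compartment, a nuclear body marking cancer cells; inconclusive means readout between -30 and a set limit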;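 further: plate controls were DMSO wells for no effect and camptothecin positive control wells for full effect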
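Compounds are pinned in duplicate onto adhered PC3M cells stably expressing GFP-tagged PTB and incubated 16 h at 37 C. Cells are then fixed, nuclei stained with Hoechst, and PNC-positive cells counted.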
An asterisk follows results filed as active; ? = inconclusive; / = no result given; [ ] = dose if it differs, or a comment. Compounds with a hit are over-represented: about 11% of the library has one in this group of screens. Unless noted, the call rests on the fitted dose curve; in most records, active means well fitted curve in the direction sought with a large enough effect; inconclusive means small, poorly fitted or top-dose-only effect, or another doubt; inactive means no such curve, though single readings can be large; an effect the other way counts as inactive or inconclusive. Unless noted, on the % scale 0 is the no-effect control and ±100 the full control effect.

SMILES | HPGD block | ALDH1A1 inh | IMPase cell inh | ALOX12 inhib | IMPase Li cell | PNC inhibitor
O=C(CCc1ccccc1)NCCSCc1c(F)cccc1Cl | 5µM* | -5% | -6 | -5% | -3% | ?
COc1ccccc1OCc1ccc(C(=O)Nc2ccc(Cl)cn2)o1 | / | -3% | / | / | -6% | /
CCOc1cc(/C=C2/C(=N)N3OC(C)=CC3=NC2=O)ccc1OC(=O)c1ccco1 | / | 10µM* | / | / | 4% | /
Cc1n[nH]c(=S)n1/N=C/c1ccc(OCc2ccc(Cl)cc2Cl)cc1 | ? | -12% | / | -5% | 13% | ?
Cc1ccc(/C=N/n2c(-c3ccncc3)n[nH]c2=S)cc1 | 20µM* | ? | / | -10% | 6% | ?
O=[N+]([O-])c1ccccc1S(=O)(=O)NCC1CCC(CNCC2CCc3ccccc3C2)CC1 (configuration not stated) | -12% | -7% | / | -7% | 29% | /
OC1(c2ccc(F)cc2)CN(c2ccccc2)C2=[N+]1CCS2 (configuration not stated) | -8% | -2% | 14 | -6% | 19% | -25
COc1ccc(N2CCN(C(=O)CCS(=O)(=O)c3cccc4nsnc34)CC2)cc1 | -12% | ? | -4 | -2% | 13% | -85*
c1ccc(OCc2nn3c(Cn4cnc5ccccc54)nnc3s2)cc1 | 11µM* | 19µM* | 8 | 2% | 11%[38.3 µM] | ?
CC(=O)OCC1OC(n2cnc3c(=O)[nH]cnc32)C(OC(C)=O)C1OC(C)=O (configuration not stated) | -11% | 3% | / | 0% | 3% | /
COC(=O)/C(=C\C(=O)c1ccc([N+](=O)[O-])cc1)Nc1ccc(OC)cc1 | / | -6% | / | / | / | /
Cc1ccc(C)c(N2CCN(C(c3ccc(F)cc3)c3nnc(-c4ccccc4)o3)CC2)c1 (configuration not stated) | / | / | 4 | / | / | /
CC1Cc2ccccc2N1C(=O)Cn1c(=O)oc2cc(S(=O)(=O)NC3CCCC3)ccc21 (configuration not stated) | 13µM* | 8% | -5 | -3% | -12%[38.3 µM] | ?
Cc1cc(/C=C2/NC(=O)N(Cc3ccccc3F)C2=O)c(C)n1C(C)C | -26% | 2µM* | / | -5% | 12% | ?
N#Cc1cc(-c2ccccc2)cnc1Sc1ccc(Cl)cc1 | ? | ? | 3 | 1% | 1%[38.3 µM] | 6
CN1CCCN=C1/C=C\c1cccs1 | 0% | 5%[20.9 µM] | 9[20.6 µM] | -1%[25.6 µM] | 8% | /
O=C(C[n+]1cccc(CO)c1)Nc1nc2ccccc2s1 | / | -11% | / | / | 4% | /
CCCCCCCC1=Cc2ccccc2C(CC(C)=O)N1C(=O)OC (configuration not stated) | -8% | 0%[13.5 µM] | / | -3%[11.4 µM] | -11% | /
CCn1c(CCCCc2n[nH]c(=S)n2CC)n[nH]c1=S | / | 7% | / | / | 1% | /
O=C(COc1cccc(Br)c1)NN=C1c2ccccc2-c2ccccc21 | -7% | 0% | 4 | -1% | 6% | -119*
O=C(NOC(=O)c1ccccc1)c1ccccc1 | / | 20µM* | / | / | / | /
O=C(CSCc1ccc(Cl)cc1)NCCSCc1ccco1 | / | 11µM* | / | / | 4% | /
O=C1CC(N2CCN(C3CC(=O)N(CCc4ccccc4)C3=O)CC2)C(=O)N1CCc1ccccc1 (configuration not stated) | -4% | -22% | -10 | -1% | 8%[38.3 µM] | -27
S=C(NCc1ccncc1)Nc1cccc(Cl)c1 | -1% | -2% | / | 3% | -5% | ?
COc1cc(/C=C/C(=O)Nc2cc(S(=O)(=O)N3CCOCC3)ccc2N2CCCC2)cc(OC)c1OC | / | 11µM* | / | / | 6% | /
SMILES | HPGD block | ALDH1A1 inh | IMPase cell inh | ALOX12 inhib | IMPase Li cell | PNC inhibitor
CC(=O)OC1CC(C)OC(C)O1 (configuration not stated) | 1% | 9% | / | 0% | 21% | /
O=c1c(-c2ccccc2)nc2cncnc2n1Cc1ccccc1 | / | ? | / | / | 9% | /
O=C(CN(Cc1ccc(Cl)c(Cl)c1)S(=O)(=O)c1ccccc1)N/N=C\c1ccc2c(c1)OCO2 | ? | -9% | 1 | -21% | 30%[38.3 µM] | 17
COc1cccc(-c2nccc(NC3CCNCC3)n2)c1 | -3% | 7% | / | 3% | -3% | /
Cc1ccc(CN2CCCC(CO)(Cc3ccccc3C)C2)s1 (configuration not stated) | / | -2% | / | / | 5% | /
CC(=O)c1ccc2c3c(ccc(O)c13)CC2 | 14µM* | ? | -9 | -23% | 16%[38.3 µM] | ?
CS(=O)(=O)N(Cc1ccccc1)c1ccc(C(=O)Nc2cccc(Cl)c2)cc1 | / | / | -1 | / | / | /
CCOc1ccc(NC(=S)N(CCc2c(C)[nH]c3ccccc23)Cc2ccco2)cc1 | -17% | -3% | / | -2% | 12% | 18
C/C(=N\NS(=O)(=O)c1ccc(C)c([N+](=O)[O-])c1)c1ccc2c(c1)OCO2 | / | 22µM* | / | / | -7% | /
C=CCn1c(COc2ccc(Cl)cc2)nnc1SCC(=O)Nc1ccc(S(N)(=O)=O)cc1 | -10% | 2% | / | -20% | 6% | -114*
O=C(NCc1ccncc1)Nc1cccc([N+](=O)[O-])c1 | / | 7% | / | / | -1% | /
Cc1ccc(/C=N\NC(=O)C2COc3cc4ccccc4cc3O2)o1 (configuration not stated) | 14µM* | ? | 1 | -14% | 28%[38.3 µM] | -12
c1cncc(-c2cc(-n3ccnc3)ncn2)c1 | / | -12% | / | / | 7% | /
Nc1ccccc1CCCC(=O)O | -6% | 9%[13.5 µM] | / | 1%[11.4 µM] | 2% | /
CN(CC(=O)Nc1ccc(N2CCOCC2)cc1)Cc1c(O)ccc2ccccc12 | / | 3.5µM* | / | / | 3% | /
COc1ccccc1-c1nccc(NC2CCNCC2)n1 | / | 1% | / | / | 15% | /
COc1cccc(-c2nc(S(=O)(=O)c3ccccc3)c(N3CCC(C)CC3)o2)c1 | / | / | 3 | / | / | /
O=C(O)c1ccc(CSc2nc3ccc(NC(=O)c4ccccc4C(=O)O)cc3s2)cc1 | / | 12% | / | / | 10% | /
CN1CCS/C1=C/C=C1\SC(=S)N(CC(=O)O)C1=O | / | 11µM* | / | / | 34% | /
CCNC(=S)N1CCc2ccccc2C1 | / | -5% | / | / | 12% | /
CC(C)C(=O)Nc1ccc(NC(=O)c2ccco2)cn1 | / | 28µM* | 6 | 3% | / | 13
CCCCc1nc2sc3c(SCC(=O)NCc4ccco4)ncnc3c2c2c1CCC2 | -13% | -7% | ? | 0% | 5µM* | 17
Cc1ccc(C(C)C)c(OCc2ccc(C(=O)Nc3ccc(S(N)(=O)=O)cc3C)o2)c1 | / | / | 6 | / | / | /
CC1CN2C(CCC(C)C2c2ccc(Br)cc2)C(=O)O1 (configuration not stated) | / | 28%[13.5 µM] | / | / | / | /
